DRV1 agonist – qHTS for Agonists of Human Resolvin D1 Receptor DRV1. CHO-K1 GPR32 beta-arrestin PathHunter luminescence, 90 min; zero percent set by DMSO-only wells. activation, % at 76.9 µM. 2.5% of 48,000 active;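 active = activation of at least 60% and not above a set upper limit, about 1 call in 100 departs from these limits; inconclusive = activation of 40% to 60%, or above that upper limit; inactive = activation under 40%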; also: 0% is about no effect
Target sequence (O75388 whole entry, looked up): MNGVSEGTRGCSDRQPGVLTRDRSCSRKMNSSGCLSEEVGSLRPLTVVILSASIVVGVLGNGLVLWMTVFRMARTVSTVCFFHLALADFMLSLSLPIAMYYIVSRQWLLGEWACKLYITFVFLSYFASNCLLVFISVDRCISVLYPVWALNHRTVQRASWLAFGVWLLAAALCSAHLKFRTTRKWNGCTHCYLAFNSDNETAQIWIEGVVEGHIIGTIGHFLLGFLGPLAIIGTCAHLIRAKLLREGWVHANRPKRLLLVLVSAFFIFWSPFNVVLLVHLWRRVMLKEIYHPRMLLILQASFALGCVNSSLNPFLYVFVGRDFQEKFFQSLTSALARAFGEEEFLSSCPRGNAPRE
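Using DMSO wells as EC0, agonist-induced signal was taken as chemiluminescence from beta-Gal reconstituted upon beta-arrestin recruitment to GPR32 in CHO-K1 cells after 90 min compound treatment.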
GALC G270D up – A Novel Cell-Based Assay to Identify Small Molecules for B -Galactocerebrosidase; AID 1159614, 2016; P54803; 0.1% of 45,000 active; Potency, µM (titrated, usually from 57.5 µM), usual class: activators; 145M-Twi-hGALC-G270D cells (Twitcher mouse brain line with human GALC G270D), HMU-beta-Gal fluorescence, 48 h; also: potency is read from the fitted curve at half-maximal effect; 0% is about no effect; nearly all actives have a fitted effect of over 65% in size
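Fluorogenic HMU-b-Gal hydrolysis (0.1 mM final, pH 5.2 citrate-phosphate with 1 mg/mL sodium taurocholate; carbonate stop buffer) measures mutant GALC activity after compound treatment of live 145M-Twi Twitcher brain cells stably carrying human GALC-G270D, with wild-type GALC line alongside; activation sought.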
PTAP-TSG101 blk – qHTS Validation Assay for Inhibitors of HIV-1 Budding by Blocking the Interaction of PTAP/TSG101: Sytravon Library Screen; Tumor susceptibility gene 101 protein (Homo sapiens), Q99816; Fluorescence polarization, FITC-PTAP peptide/Tsg101, 20 min; Potency, µM (doses to about 115 µM), hits mostly inhibitors; 44,000 tested, under 10 active; AID 1347069, 2019; also: potency is read from the fitted curve at half-maximal effect; 0% is about no effect
Target sequence (Q99816 whole entry, looked up): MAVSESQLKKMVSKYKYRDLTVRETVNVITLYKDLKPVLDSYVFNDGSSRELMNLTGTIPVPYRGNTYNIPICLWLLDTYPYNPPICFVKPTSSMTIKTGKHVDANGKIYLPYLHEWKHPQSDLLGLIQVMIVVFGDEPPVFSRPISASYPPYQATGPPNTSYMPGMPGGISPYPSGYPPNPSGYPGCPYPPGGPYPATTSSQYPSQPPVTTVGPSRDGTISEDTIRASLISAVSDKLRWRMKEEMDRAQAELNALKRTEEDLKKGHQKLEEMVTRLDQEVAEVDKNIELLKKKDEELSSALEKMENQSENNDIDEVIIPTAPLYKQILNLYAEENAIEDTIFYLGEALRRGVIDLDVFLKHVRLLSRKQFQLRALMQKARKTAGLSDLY
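Read-out is FITC fluorescence polarization. Compounds were added to Tsg101 binding domain (10 uM final), then FITC-PTAP peptide (50 nM final), 20 min at r.t. Total S+P intensity flags fluorescent compounds.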
B2AR arrestin ag – qHTS assay of beta-arrestin-biased ligands of beta2-adrenergic receptor: NCGC Sytravon Library Screen. 44,000 tested, under 10 active. AID 1347077, 2019. Potency, µM (doses to about 46.1 µM), hits mostly activators. Beta-2 adrenergic receptor (Homo sapiens), P07550. HTLA Tango cells, beta-arrestin recruitment, luciferase luminescence, 18 h;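 also: potency is read from the fitted curve at half-maximal effect; 0% = DMSO and full agonism = EC100 isoproterenol or metaproterenol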
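Tango cells expressing recombinant beta2-AR and beta-arrestin were treated with compounds (up to 46 microM titration) in DMEM with 1% FBS for 18 hr at 37 degrees C. Beta-arrestin recruitment drove tTA-dependent luciferase, read by luminescence; curves were fitted and classed.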
GALK inhibitor – qHTS Assay for Inhibitors of Human Galactokinase (GALK): NCGC Sytravon Library Screen; 44,000 tested, under 10 active; P51570; Potency, µM (highest dose often 57.5 µM), without a hit: at the top dose activity, negative = inhibition, actives largely listed as inhibitors; recombinant GALK, Kinase-Glo ATP luminescence, 1 h;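 also: plate controls were full GALK reaction for no effect and reaction lacking GALK for full effect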
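5 nM GALK with 35 µM ATP and 100 µM galactose in HEPES pH 8.0, MgCl2, NaCl, DTT, BSA; 1 h RT reaction, remaining ATP detected by Kinase-Glo Plus luminescence after 10 min; qHTS concentration series.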
FH mod – Identification of activators of human fumarate hydratase by quantitative high-throughput screening; FH coupled MDH/diaphorase resazurin fluorescence, 15 min; Potency, µM (series often up to 79.9 µM), without a hit: top-dose activity change, negative = inhibition, most hits filed as inhibitors; 0.22% of 54,000 active; AID 1347055, 2019; also: potency is read from the fitted curve at half-maximal effect; % is scaled to controls: 0 for no effect and ±100 for the full control effect; the screen sought activators but most active calls are inhibition curves; nearly all actives have a fitted effect of over 45% in size
An asterisk follows results filed as active; i = inactive; ? = inconclusive; . = no result shown; ! = a repeat was not active; [ ] = another dose, or the depositor's remark. A selection: hits, their analogues and other compounds. The true share with any hit is near 2.8%. Unless noted, calls follow the shape of the dose curve; as a rule, active = well fitted curve in the direction sought with a large enough effect; inconclusive = small, poorly fitted or top-dose-only effect, or another doubt; inactive = no such curve, though single readings can be large; an effect the other way counts as inactive or inconclusive.

SMILES | DRV1 agonist | GALC G270D up | PTAP-TSG101 blk | B2AR arrestin ag | GALK inhibitor | FH mod
Cc1c(F)ccc(C(=O)Nc2cc([N+](=O)[O-])ccc2N2CCN(C)CC2)c1Cl | . | . | . | . | . | 6.0%
CCN1CCN(CCCNC(=O)CS(=O)(=O)Cc2nc(-c3ccccc3C)oc2C)CC1 | 0.3 | i | i | i | 8.5% | 6.5%
Cc1ccccc1-c1ncnn1-c1sc2c(c1C#N)CCCCC2 | 106.0* | i | i | i | -1.6% | -18.9%
O=C(CCNS(=O)(=O)c1ccc(Br)s1)Nc1ccc(Br)cc1 | 88.6* | i | i | i | -5.8% | -9.2%
Cc1ccc(-c2nc3ccccc3[nH]2)cc1NC(=O)COc1ccccc1[N+](=O)[O-] | 79.1* | i | i | i | 9.5% | 5.9%
O=C(O)CN(CCN(CC(=O)O)CC(=O)O)CCN(CC(=O)O)CC(=O)O | 70.2*! | i | . | . | . | -7.8%[53.3 µM]
Cc1ccc(-n2ncc3c(NCCc4ccccc4)ncnc32)cc1Cl | 117.2* | i | i | i | ? | -14.8%
CC(O)/C=C/C1(O)C(C)C(O)C(O[C@@H]2O[C@H](CO)[C@@H](O)[C@H](O)[C@H]2O)CC1(C)C (some centres undefined) | . | . | . | . | . | 1.3%[53.3 µM]
CCCCOc1ccc(C(=O)N2CCN(CCc3ccccn3)CC2)cc1 | 17.0 | 8.91µM* | i | i | -5.4% | 4.2%
CCc1ccc(C2=C(C)C(N3CCC(C(=O)NCc4ccccc4)CC3)=NS2(=O)=O)cc1 | 65.1* | i | i | i | -2.3% | 0.9%
CN(C)C(=O)C(CCN1CCC(O)(c2ccc(Cl)cc2)CC1)(c1ccccc1)c1ccccc1 | -19.2 | i | . | . | . | -16.5%[53.3 µM]
COc1ccc(CCNC(=O)CSc2cn(CCNC(=O)c3cccc(C(F)(F)F)c3)c3ccccc23)cc1OC | 104.0* | i | i | i | 8.8% | -21.6%
CCc1cccc(C)c1NC(=O)CSc1nnc(N)s1 | 93.6* | i | i | i | -0.6% | 8.6%
CN1CCN(CCCN2c3ccccc3Sc3ccc(Cl)cc32)CC1 | 2.5 | i | . | . | . | -20.9%[53.3 µM]
C/C=C/C=C/C=C/C(=O)N(C)C(C(=O)NC(C)C(=O)N1CCCC1C(N)=O)C(C)C (centres undefined) | . | . | . | . | . | 2.0%[53.3 µM]
CCC(C)SSc1ncc[nH]1 (centres undefined) | . | . | . | . | . | 7.0%[53.3 µM]
Cn1c(=O)[nH]c(=O)c2c1nc(NCCO)n2CC(O)COc1ccccc1 (centres undefined) | 26.8 | . | i | i | -24.0% | .
Oc1cccc(-c2nc(N3CCOCC3)c3sccc3n2)c1 | . | . | . | . | . | 0.5%
NC(=NCCCCCCN=C(N)N=C(N)Nc1ccc(Cl)cc1)N=C(N)Nc1ccc(Cl)cc1 | . | . | . | . | . | 13.5%[53.3 µM]
COc1ccc(-c2nnc(SCC(=O)Nc3ccc(C)c(C)c3)s2)cc1 | 115.4* | i | i | i | 1.0% | 6.3%
COc1ccc(Cl)cc1NC(=O)C1CCN(S(=O)(=O)c2ccc(F)cc2)CC1 | 24.0 | i | i | i | -0.5% | -10.3%
CCOC(=O)N1CCN(C(=O)Cn2sc3nc(C)cc(C)c3c2=O)CC1 | . | . | . | . | . | 3.8%
Cc1nc2ccc(CN(C)c3ccc(C(=O)NC(CCC(=O)O)C(=O)O)s3)cc2c(=O)[nH]1 (centres undefined) | . | . | . | . | . | 0.2%
C[C@H]1O[C@@H](O[C@H]2CC[C@@]3(C)[C@H](CC[C@@H]4[C@@H]3C[C@@H](O)[C@]3(C)[C@@H](C5=CC(=O)OC5)CC[C@]43O)C2)C[C@H](O)[C@@H]1O[C@H]1C[C@H](O)[C@H](O[C@H]2C[C@H](O)[C@H](O[C@@H]3O[C@H](CO)[C@@H](O)[C@H](O)[C@H]3O)[C@@H](C)O2)[C@@H](C)O1 | 76.2* | i | . | . | . | -0.8%[53.3 µM]
Cc1nn(Cc2ccccc2)c(C)c1NC(=O)c1cc(C(C)C)on1 | 39.4 | i | i | i | -0.9% | -30.3%
SMILES | DRV1 agonist | GALC G270D up | PTAP-TSG101 blk | B2AR arrestin ag | GALK inhibitor | FH mod
CCCCNc1nc(N)c2[nH]c(=O)n(Cc3ccc(OCCN(C)C)nc3)c2n1 | . | . | . | . | . | -7.6%
COc1ccc(S(=O)(=O)Cc2ccc(C(=O)NC3CCCCC3)o2)cc1 | 89.3* | i | i | i | -0.3% | -6.9%
COc1cc(Nc2ccc([N+](=O)[O-])cc2C(=O)O)cc2ccccc12 | . | . | . | . | . | -15.4%
CCCN(CCN1CCN(c2ccccc2OC)CC1)C1CCc2ncsc2C1 (centres undefined) | . | . | . | . | . | 4.3%
Cc1cc(NC(=O)CCc2nc3cccnc3n2-c2ccccc2)ccc1Br | 65.8* | i | i | i | -3.1% | -10.3%
C/C=C(\C)C(=O)O[C@H]1C=CC(=O)O[C@H]1/C=C/[C@H](O)[C@@H](C)O | . | . | . | . | . | 5.0%
CC(C)C(C)C(O)C1CC23CC(=O)C4(O)C(=C2CCC3C1C)C=CC1(O)CC(O)CCC14C (centres undefined) | . | . | . | . | . | 5.9%[53.3 µM]
CC(C)(C)CC(=O)OCC(=O)[C@@]1(O)CC[C@H]2[C@@H]3CCC4=CC(=O)C=C[C@]4(C)[C@H]3[C@@H](O)C[C@@]21C | 119.3* | i | . | . | . | -0.2%[53.3 µM]
Cc1c(-c2cccc(NC(=O)Nc3ccc(Cl)cc3)c2)nc2ncccn12 | ? | i | i | i | -8.6% | -23.5%
c1cc(NCCc2c[nH]c3ccccc23)cc(Nc2ccncc2)c1 | . | . | . | . | . | 0.0%
CC(=O)c1ccc(NC(=O)CC2Oc3ccc(C)cc3NC2=O)cc1 (centres undefined) | 64.8* | i | i | i | -9.4% | 3.5%
COc1ccccc1C(=O)Nc1ccccc1C(=O)OCc1cc(=O)n2c(C)csc2n1 | -7.6 | i | i | i | 2.6% | -21.4%
CC(c1c[nH]c2ccccc12)C(O)C(=O)O (centres undefined) | . | . | . | . | . | -0.1%

From PubChem BioAssay
